High-throughput results as filed in PubChem BioAssay.
Shown are actives, neighbours in structure and some others; about 3.2% of the full set was active somewhere.
USP2a block – inhibitors of human ubiquitin-specific protease USP2a | O75604 | Potency, µM (titrated, usually from 38.3 µM), for the others: at the top dose activity change, negative = inhibition, usual class: inhibitors | actives 0.01% (n = 330,000) | USP2 core, Ub-CHOP2 coupled fluorogenic reporter, 485/531;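 note: potency is the fitted concentration of half-maximal effect; plate controls were DMSO wells for no effect and full inhibition by NEM control for full effect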
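USP2 core (10nM final) preincubated 30min RT with compound in 20mM Tris-HCl pH 8.0, 2mM CaCl2, 2mM beta-mercaptoethanol, 0.05% CHAPS; 25nM Ub-CHOP2 plus 25nM reporter substrate added, fluorescence (Ex485/Em531) read after 60min.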
PLK1 PBD inh – blocks phosphopeptide binding to human PLK1 polo-box domain | P53350 | Plk1 PBD binding of FITC phosphopeptide, fluorescence polarization | Potency, µM, inactives show max response, negative = inhibition, usual class: inhibitors | actives 2.8% (n = 360,000) | AID 720504; note: potency is the fitted concentration of half-maximal effect; series mostly up to about 57 µM; nearly all actives have a fitted effect of over 65% in size
GALK inhibitor – galactokinase (human) inhibition. actives 0.007% (n = 270,000). AID 1868. Purified GALK, Kinase-Glo residual ATP luminescence. Potency, µM (highest dose often 57.5 µM), inactives show at the highest dose activity change, negative = inhibition, actives largely listed as inhibitors. P51570; note: potency is the fitted concentration of half-maximal effect
Target sequence (P51570 whole entry, looked up): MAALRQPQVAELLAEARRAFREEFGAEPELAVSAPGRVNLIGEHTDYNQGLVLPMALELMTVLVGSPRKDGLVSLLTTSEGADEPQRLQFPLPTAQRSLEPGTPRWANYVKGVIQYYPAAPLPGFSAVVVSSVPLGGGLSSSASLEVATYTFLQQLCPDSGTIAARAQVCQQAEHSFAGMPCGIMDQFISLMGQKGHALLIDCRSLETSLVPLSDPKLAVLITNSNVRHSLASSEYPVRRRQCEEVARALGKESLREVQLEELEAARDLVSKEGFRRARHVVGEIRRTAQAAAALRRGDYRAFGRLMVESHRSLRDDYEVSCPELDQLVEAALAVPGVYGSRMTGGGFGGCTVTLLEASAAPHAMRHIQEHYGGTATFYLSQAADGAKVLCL
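Human GALK (5 nM) with 35 uM ATP and 100 uM galactose in 20 mM HEPES pH 8.0, 5 mM MgCl2, 60 mM NaCl, 1 mM DTT, 0.01% BSA. After 1 h at room temperature, leftover ATP was read by Kinase-Glo Plus luminescence.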
USP1-UAF1 inh – blocks the human USP1/UAF1 deubiquitinase complex; O94782; recombinant USP1/UAF1, Ub-Rhodamine cleavage fluorescence; Potency, µM (doses to about 57.1 µM), for the others: top-dose activity change, negative = inhibition, actives largely listed as inhibitors; actives 0.23% (n = 390,000); note: potency is the fitted concentration of half-maximal effect; nearly all actives have a fitted effect of over 60% in size
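USP1/UAF1 complex at 1 nM was preincubated with compound for 15 min at room temperature, then Ub-Rho substrate (150nM final) was added. Fluorescence (480/540 nm) was read kinetically, 6 reads every 60 seconds.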
Coupling enz – coupling enzyme interference in Giardia aldolase counter-screen; coupling enzyme system counterscreen, AmpLite Red fluorescence; AID 2472; actives 0.67% (n = 290,000); activity change, negative = inhibition, % at 58.2 µM, hits read low; in the data active = activity change below about -30%
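Fluorescence at 525 nm excitation and 598 nm emission measured inhibition of the coupled detection system without aldolase. Compounds (at 57.5 uM final) were preincubated 10 min at room temperature with coupling enzyme reagent before a 20 min substrate/AmpLite Red step.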
VDR inhibitor – inhibitors of human vitamin D receptor. P11473. VDR-SRC2-3 peptide fluorescence polarization, 2 h. Potency, µM, for inactives: max response, negative = inhibition, actives largely listed as inhibitors. actives 0.93% (n = 400,000). AID 504847; note: potency is the fitted concentration of half-maximal effect
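The screen uses fluorescence polarization to detect compounds that interfere with recruitment of the SRC2-3 coactivator peptide to VDR; plates are read after 2 h at room temperature.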
Active calls of the source: *; ? = inconclusive; . = no result given; ! = repeats disagree. Unless noted, calls come from the whole dose curve; as a rule, active = well fitted curve in the direction sought with a large enough effect; inconclusive = small, poorly fitted or top-dose-only effect, or another doubt; inactive = no such curve, though single readings can be large; an effect the other way counts as inactive or inconclusive. Unless noted, % is set by controls: 0 for no effect and ±100 for the full control effect.

SMILES	USP2a block	PLK1 PBD inh	GALK inhibitor	USP1-UAF1 inh	Coupling enz	VDR inhibitor
CCc1[nH]c(=S)c(C#N)c2c1CCCC2	1%	27µM*	.	-4%	-1	?
CN(C)c1ccc(C=c2c3ccccc3n3c2cc(-c2ccccc2)[n+]3C)cc1	.	-1%	.	18µM*	.	-15%
Cc1ccc(OCC(=O)Nc2ccccc2OCc2cc(=O)n3ccccc3n2)cc1C	.	.	.	?	.	8%
O=C(O)c1cc(NC(=S)NC(=O)C(c2ccccc2)c2ccccc2)ccc1Cl	1%	67µM*	-3%	-22%	16	-1%
O=C(CN1CCN(C/C=C/c2ccccc2)CC1)NCc1ccc(Cl)cc1	3%	-24%	10%	-11%	3	-19%
CCCCN1C(=O)/C(=c2\sc3nc(=O)c(-c4ccccc4)nn3c2=O)c2ccccc21	3%	27µM*	-5%	-21%	4	?
CC(=O)NNC(=O)CN1C(=O)/C(=C/c2ccccc2)SC1=S	2%	-11%	1%	-18%	2	-1%
CC(NS(=O)(=O)c1ccc2c(c1)OCCO2)c1ccccc1 (centres undefined)	1%	-4%	4%	-26%	0	-1%
Cn1c(SCC(=O)Nc2ccc3cn[nH]c3c2)nnc1-c1cnccn1	-1%	-10%	7%	-17%	-17	11%
O=C(O)c1cc(-c2ccc(/C=C3\NC(=O)N(c4ccc(Cl)cc4)C3=O)o2)ccc1Cl	4%	12µM*	1%	?	0	-27%
O=C(NCCN1C(=O)S/C(=C\c2ccc(F)cc2)C1=O)C1CCN(S(=O)(=O)c2cccs2)CC1	1%	27µM*	-2%	-1%	1	?
N#Cc1sc2nc(C3CC3)cc(-c3ccccc3)c2c1N	0%	4%	0%	-25%	0	-3%
NC(=O)CN1CCN(c2nc(-c3ccc(F)cc3)cs2)CC1	2%	30µM*	2%	-21%	0	1%
CC1(C)Cc2nc3sc4c(=O)[nH]cnc4c3cc2CS1	1%	-7%	0%	-8%	5	10%
COC(=O)c1cc2occc2n1Cc1nc(-c2ccccc2)oc1C	.	.	.	-19%	.	-4%
c1ccc(Nc2ncncc2-c2ccoc2)cc1	.	.	.	.	-4	56µM*
CCOc1ccc(NC(=O)CC2C(=O)N(CC)C(=S)N2CCN2CCOCC2)cc1 (centres undefined)	1%	27µM*	8%	-6%	0	-24%
CCOC(=O)C1=C(C)NC(=NC)SC1c1ccccc1 (centres undefined)	-2%	21µM*	0%	-12%	-5	-4%
CCc1ccc(NC(=O)CN2C(=O)c3cccc4cccc2c34)cc1	.	.	.	-19%	.	5%
COc1ccc(OCC(O)CN2CCCCC2)cc1 (centres undefined)	3%	-1%	1%	-24%	9	-2%
CC(=O)NC1=NN(C(C)=O)C2(S1)C(=O)N(C(C)=O)c1ccc(C)cc12 (centres undefined)	2%	27µM*	-1%	-3%	1	?
CC(C)(C)NC(=O)NC(=O)COC(=O)c1nc(-c2ccccc2)n(-c2cccc(C(F)(F)F)c2)n1	-1%	0%	2%	-18%	1	8%
CCCCSc1nc2sc3c(c2c(=O)n1-c1ccccc1C)CC(C)(C)OC3	.	.	.	-9%	.	5%
C=C1CCN([C@H](C(=O)NCc2ccc(Cl)c(Cl)c2)C(C)C)S(=O)(=O)c2ccccc21	-1%	-9%	1%	?	1	-19%
CCOc1ccc(C2NC(=O)C(C#N)=C(S)N2c2ccc(C)cc2)cc1OC (centres undefined)	5%	-24%	-1%	-13%	7	18µM*
SMILES	USP2a block	PLK1 PBD inh	GALK inhibitor	USP1-UAF1 inh	Coupling enz	VDR inhibitor
COc1ccc(NC(=O)CS(=O)(=O)c2ccc(Br)cc2)cc1	1%	-6%	-4%	-14%	1	6%
Cc1ccc(Oc2ccccc2/C=N/O)cc1	0%	3.4µM*	1%	-6%	3	-17%
S=c1[nH]nc(-c2ccncc2)n1/N=C/C(Cl)=C\c1ccccc1	-1%	6.7µM*	3%	-17%	4	-22%
S=C(c1cn(Cc2ccc(Br)cc2)c2ccccc12)N1CCOCC1	-1%	30µM*	-3%	1%	-7	?
NN/C(=C\[N+](=O)[O-])Nc1ccc(Cl)cc1	1%	12µM*	-4%	-4%	-1	-6%
CN1CCN(CC(=O)Nc2cc(N3CCOCC3)ccc2[N+](=O)[O-])CC1	-2%	-9%	2%	-9%	0	25%
CCCC1=C(C(=O)OCC)C(c2cc(Cl)cc(OC)c2OCC(=O)OCC)NC(=O)N1 (centres undefined)	2%	30µM*	-5%	-17%	1	-8%
COc1ccc(NS(=O)(=O)c2ccc(N3CCCC3)c(NC(=S)Nc3ccc(SC(F)F)cc3)c2)cc1	-8%	4.7µM*	-1%	-20%	1	?
O=C(Nc1cccc2ccccc12)c1ccccc1NS(=O)(=O)c1cccc2cccnc12	1%	-10%	1%	-10%	5	9%
CN(CCO)CCOCCOc1cccc2ccccc12	-6%	-12%	-1%	-2%	-47*	-7%
O=C(CSc1nnc(C2CCCCC2)n1Cc1ccccc1)NCc1ccco1	1%	27µM*	2%	3%	4	?
CC(C)c1nnc(NC(=O)c2nc(SCc3ccc(F)cc3)ncc2Cl)s1	.	.	.	-12%	.	0%
O=C(CSc1nc2cccnc2n1Cc1ccccc1)N1CCCC1	1%	30µM*	-4%	-4%	1	?
COCCCNC(=O)c1ccc(Cn2c(SCc3ccc(F)cc3)nc3cccnc32)cc1	.	.	.	-10%	.	10%
COc1cccc(OCc2cc(C(=O)NCCc3cccc(C)n3)no2)c1	-1%	-7%	-1%	-16%	0	-1%
CCC(=O)Nc1ccc(Cl)c(NC(=S)NC(=O)c2ccco2)c1	1%	27µM*	1%	-22%	2	-4%
COc1ccc(-c2ccc(CCC(=O)O)n2NC(=O)c2ccc(O)cc2)cc1	1%	-3%	-3%	-18%	-3	7%
COc1ccc(-c2cc(C(F)(F)F)n3nc(C(=O)Nc4ccccc4SC)cc3n2)cc1OC	.	.	.	-15%	.	13%
COc1ccccc1-c1ccc2ncnc(N3CCN(C)CC3)c2c1	.	.	.	.	-2	-3%
COC(CNC(=O)c1ccc2c(c1)nc(C)n2-c1cccc(C)c1)OC	0%	30µM*	1%	-16%	1	-11%
